These results are taken from PubChem BioAssay (NCI).

About 83,000 compounds went through this panel and 20% of them were active in at least one assay; those are over-represented in the sample as a whole.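 Single-concentration screen, 48 h exposure, 96-well plates. Endpoint: percent growth. Below 10 = active.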 Values without a mark were called inactive. Active and inactive are the calls of the source.

Holding throughout (test): NCI-60 one-dose screen, 48 h (100 = growth as untreated, 0 = no growth, -100 = all killed)
What all share (details): 10 µM unless noted

The test system of experiment [1] is SK-MEL-2 melanoma.
For experiment [2], the system named is EKVX NSCLC.
Experiment [3] concerns SN12C renal.
The subject of experiment [4] is UO-31 renal.
Experiment [5] relates to TK-10 renal.
For experiment [6], the system named is ACHN renal.
Experiment [7] relates to CAKI-1 renal.
The test system of experiment [8] is A498 renal.
Experiment [9] deals with CCRF-CEM leukemia.
Experiment [10] concerns MOLT-4 leukemia.

As to `COc1cc2c3c(c4c5ccccc5[nH]c4c2c(OC)c1OC)C(=O)N(CCN1CCCCC1)C3=O`, the growth in experiment [1] is 49.4%; in experiment [2] it was 35.1%; in experiment [3] it was 12.6%; in experiment [4], 16.1%; in experiment [5], -76.6% (active); in [6], -40.4% (active). In addition, the growth is -49% (active) in [7], 42.4% in [8], 3.38% (active) in [9] and 12.9% in experiment [10].
Turning to `CCOC(=O)c1c(NC(=O)c2ccccc2)sc2c3c(ccc12)OCN(C)C3`, the growth in experiment [1] is -34.4% (active); in experiment [2], 26.3%; in experiment [3], 20.4%; in experiment [4], -75.6% (active); in experiment [5], 68.5%; in experiment [6] it was -68.7% (active). The growth is -42% (active) in experiment [7], 46.5% in experiment [8], -0.327% (active) in [9] and -33% (active) in experiment [10].
Consider `COc1ccc(C=Nc2c(C(=O)Nc3cccc(Cl)c3C)sc3nc(C)c(C(=O)/C=C/c4ccc(OC)cc4)cc23)cc1`, for which the growth in experiment [1] is 42.2%; in experiment [2], 43.2%; in experiment [3] it was 21%; in experiment [4], 35.9%; in experiment [5], 36.5%; in experiment [6] it was 36.1%. For the same compound, the growth in experiment [7] was 24%; in experiment [8], -4.79% (active); in [9], 19.7%; in experiment [10], 52.2%.
For `c1cc(OCCN2CCCCCC2)ccc1CNc1ccc2nc(CCC3CCCCC3)[nH]c2c1`, the growth is 75% in experiment [1]; 79.8% in experiment [2]; 54.7% in [3]; 10.8% in experiment [4]; 88.7% in [5]; 80.6% in experiment [6]. Besides, the growth was 42.8% in [7], 62.5% in experiment [8], 29.5% in experiment [9] and 25.5% in experiment [10].
As to `CN1CC(c2ccc(Br)cc2)C(C(=O)c2ccc(Br)cc2)C12C(=O)Nc1ccccc12` (stereo not given), the growth in experiment [1] was 82.9%; in [2], 70.1%; in experiment [3], 70%; in experiment [4] it was 48.3%; in experiment [5] it was 92.1%; in experiment [6] it was 79.6%. Moreover, the growth in [7] was 46.9%; in experiment [8], 88.9%; in experiment [9], 80.2%; in experiment [10] it was 64.3%.
Take `O=C(Nc1ccc(Oc2cccc(Cl)c2)c(Cl)c1)c1cccnn1`: the growth was 102% in experiment [1]; 87.3% in experiment [2]; 83.2% in experiment [3]; 64.9% in experiment [4]; 75% in [5]; 97.9% in [6]. Also, the growth in experiment [7] is 80.8%; in experiment [8] it was 87.4%; in experiment [9], 84%; in experiment [10], 80.1%.
With `C/C=C1/CN(CCCCC)CC[C@H]1C(=O)c1cc2ccccc2[nH]1`, the growth in experiment [1] is 118%; in [2], 94.1%; in experiment [3], 86.1%; in experiment [4] it was 50.7%; in experiment [5], 120%; in experiment [6] it was 96.1%. The growth in [7] was 87.6%; in [8], 88.9%; in experiment [9], 96.8%; in [10] it was 86.1%.
Take `Cn1cc(-c2csc(-c3cn(C)c4ccccc34)n2)c2cnccc21`: the growth in [1] was 107%; in experiment [2], 16.8%; in experiment [3], 67.8%; in experiment [4], -48.1% (active); in experiment [5] it was 66.7%; in experiment [6] it was -61.4% (active). Besides, the growth in [7] is -6.15% (active); in experiment [8] it was 85.2%; in [9], 0.781% (active); in experiment [10] it was 5.42% (active).
As for `NS(=O)(=O)c1ccc(C(=O)NN2C(=O)c3ccccc3C2=O)cc1`, the growth is 116% in [1]; 105% in [2]; 104% in experiment [3]; 89.9% in experiment [4]; 103% in experiment [5]; 112% in experiment [6]. In addition, the growth in experiment [7] is 94%; in [8], 73.3%; in experiment [9], 107%; in experiment [10], 107%.
As to `N#CC1=C(N)Oc2c(sc3c(F)cccc23)C1c1ccc([N+](=O)[O-])cc1` (stereo not given), the growth in experiment [1] was -42.2% (active); in [2], -2.24% (active); in [3], -79% (active); in [4] it was -26.4% (active); in experiment [5], -7.94% (active); in [6], -2.28% (active). In addition, the growth in [7] was 0.858% (active); in [8] it was -36.3% (active); in experiment [9], 3.46% (active); in experiment [10], -1.93% (active).
Take `COC(=O)c1ccc2cc(OC)c(OC)cc2c1`: the growth is 134% in [1]; 84.8% in experiment [2]; 104% in experiment [3]; 100% in experiment [4]; 103% in experiment [5]; 106% in experiment [6]. Also, the growth in [7] was 91.6%; in experiment [8] it was 75.4%; in experiment [9], 91%; in experiment [10], 85.8%.
In the case of `c1ccc(-c2nc3ccccc3[nH]2)c(OCCCCCOc2ccccc2-c2nc3ccccc3[nH]2)c1`, the growth in [1] is 85.4%; in experiment [2], 68.2%; in experiment [3], 63.4%; in [4], 58.6%; in [5] it was 100%; in experiment [6], 89.4%. The growth in experiment [7] was 104%; in [8], 71.5%; in [9], -44.1% (active); in experiment [10] it was 56.3%.
Consider `Nc1[nH]nc2nc(-c3ccccc3)n3c4ccccc4nc3c12`, for which the growth was 98.8% in [1]; 78% in experiment [2]; 104% in experiment [3]; 83.2% in experiment [4]; 110% in experiment [5]; 89% in [6]. Besides, the growth in experiment [7] was 83.1%; in [8], 89.2%; in [9] it was 102%; in experiment [10], 97.9%.
Turning to `CN(C)Cc1ccc(NC(=O)c2cncc(C#Cc3cnc(N)c4ncccc34)c2)cc1C(F)(F)F`, the growth in experiment [1] was 40.5%; in [2] it was 89.4%; in experiment [3] it was 69.9%; in [4] it was -82% (active); in experiment [5] it was 110%; in experiment [6], -81.8% (active). The growth is 83% in [7], 60.6% in [8], -6.13% (active) in experiment [9] and 43.5% in experiment [10].
For the compound `N#Cc1nn(-c2cc(=O)[nH]c3ccc(Br)cc23)c(N)c1C#N`, the growth in experiment [1] was 103%; in [2], 87.5%; in [3] it was 87.3%; in experiment [4], 65.7%; in experiment [5], 110%; in experiment [6], 91%. Also, the growth is 90.5% in experiment [7], 105% in experiment [8], -32% (active) in experiment [9] and -16.1% (active) in [10].
As to `COC(=O)[C@]1(C)CCC[C@]2(C)[C@H]3C[C@@H]4[C@H]5[C@@H]6CC/C(=N\OCC/C(N)=N/O)[C@H]5[C@@]3(CC[C@H]21)CC4(C(C)C)O6`, the growth was 85.8% in [1]; 62.5% in experiment [2]; 63.4% in [3]; 50.1% in experiment [4]; 84.9% in [5]; 68.4% in [6]. Besides, the growth was 65.1% in [7], 82.4% in [8], 18.9% in experiment [9] and 28% in experiment [10].
As for `COc1ccc2c(c1)c(-c1nc(-c3ccc4ccccc4c3)cs1)cn2C`, the growth was 108% in [1]; 85.8% in experiment [2]; 93.6% in [3]; 70.6% in experiment [4]; 102% in experiment [5]; 87.4% in experiment [6]. Moreover, the growth is 83.6% in experiment [7], 86.8% in experiment [8], 88.7% in experiment [9] and 84% in experiment [10].
Regarding `N#Cc1ccccc1-c1ccc(CN2C(=O)S/C(=C\c3ccc(Br)cc3)C2=O)cc1`, the growth in [1] is 102%; in experiment [2], 87.8%; in experiment [3], 91.6%; in experiment [4], 91%; in [5], 110%; in [6], 104%. For the same compound, the growth in [7] was 85.4%; in [8], 107%; in experiment [9] it was 100%; in experiment [10], 106%.
As for `CN(C)Cc1cc(C(C)(C)C)cc(Br)c1O`, the growth in experiment [1] is 113%; in experiment [2], 96.8%; in [3], 105%; in experiment [4], 98%; in experiment [5], 100%; in experiment [6], 108%. For the same compound, the growth in experiment [7] was 91.6%; in experiment [8], 90.6%; in experiment [9] it was 116%; in experiment [10], 110%.
As for `CC/C(=C(/c1ccc(O)cc1)c1ccc(OCCN2CCCCC2)cc1)c1ccc(OC)cc1`, the growth in experiment [1] is 97.4%; in experiment [2] it was 87%; in experiment [3], 91.1%; in experiment [4], 70%; in experiment [5], 86.6%; in experiment [6], 91.3%. Besides, the growth in experiment [7] was 91.2%; in experiment [8], 83.2%; in experiment [9], 42.1%; in experiment [10], 23%.
For the compound `Oc1c(I)cc(I)cc1CN(Cc1ccccn1)Cc1ccccn1`, the growth is 21.6% in [1]; 13% in [2]; 27.3% in experiment [3]; -19.2% (active) in experiment [4]; 8.19% (active) in experiment [5]; 10.4% in experiment [6]. Also, the growth in experiment [7] is 0.0911% (active); in [8] it was 22.3%; in experiment [9], 9.21% (active); in experiment [10], 5.38% (active).
With `CC1(C)N=C(N)N=C(N)N1c1cc(Cl)ccc1Cl`, the growth was 19.5% in experiment [1]; 99.7% in experiment [2]; 90.4% in experiment [3]; 91% in [4]; 94% in experiment [5]; -25.2% (active) in [6]. In addition, the growth in [7] was 9.84% (active); in [8], 83.8%; in experiment [9] it was 96.1%; in [10], 71.1%.
Consider `COc1ccc(Oc2ccc(/C=C/C(=O)c3ccc(OC)c(OC)c3)cc2)cc1`, for which the growth in experiment [1] was 89%; in experiment [2], 79.4%; in [3], 86.7%; in [4], 70.9%; in experiment [5], 105%; in experiment [6], 92.5%. The growth in experiment [7] was 85.5%; in experiment [8], 90.3%; in experiment [9], 70.3%; in [10] it was -9.69% (active).
For `O=C(CCCCCCCC(=O)N1CCCCC1)N1CCCCC1`, the growth is 103% in experiment [1]; 100% in experiment [2]; 99.4% in experiment [3]; 71.4% in experiment [4]; 97.3% in experiment [5]; 97.8% in experiment [6]. Besides, the growth is 89.4% in experiment [7], 94.2% in experiment [8], 116% in experiment [9] and 126% in experiment [10].
With `Cc1oc(-c2ccc(Cl)cc2)nc1C1=NN(C(=O)c2ccncc2)C(c2ccccc2)C1` (stereo not given), the growth is 97.2% in [1]; 95.8% in experiment [2]; 88.7% in experiment [3]; 59.5% in experiment [4]; 114% in experiment [5]; 92% in [6]. Further, the growth in experiment [7] is 76%; in experiment [8], 78%; in [9], 93.4%; in [10] it was 77.1%.
Regarding `Clc1ccc(-c2cc(-c3ccccc3)nc(N3CCN(CCCNc4ccnc5cc(Cl)ccc45)CC3)n2)cc1`, the growth in [1] was 12.4%; in experiment [2] it was 80.1%; in experiment [3] it was -90.2% (active); in experiment [4] it was -52% (active); in experiment [5], 40.5%; in experiment [6] it was 3.37% (active). Also, the growth in [7] was -31.5% (active); in [8], 69.5%; in [9] it was 2.6% (active); in experiment [10], 2.31% (active).
Regarding `C#CCOc1cccc(Nc2ncnc3cc(NC(=O)CCl)ccc23)c1`, the growth in experiment [1] was -55.3% (active); in experiment [2], -49.1% (active); in [3] it was -83.5% (active); in experiment [4] it was -88.7% (active); in [5], -85% (active); in [6], -84.1% (active). Moreover, the growth is -57.7% (active) in [7], -25.6% (active) in experiment [8], -46.9% (active) in experiment [9] and -35.4% (active) in experiment [10].
